# PubChem BioAssay AID540276 (National Center for Advancing Translational Sciences (NCATS), 2011)
# The campaign covered roughly 300,000 compounds. About 5,400 (1.8%) were called active. Not shown: some 28% with an inconclusive outcome. Calls come from the whole dose curve; tested in HEK293 cells. Shown is part of a subset that was picked to be rich in actives. Entries that show only a call come without a potency.
# Test: qHTS for inhibitors of binding or entry into cells for Marburg Virus
# Details: Marburg virus pseudotyped entry inhibition, cell reporter; series mostly up to 37.8 µM
# Potency is the fitted concentration of half-maximal effect.
row,SMILES,Potency
1,O=C(CSc1ncnc2c1nnn2Cc1ccc(F)cc1)NC1CCCC1,inactive
2,CCOC(=O)C1(Cc2ccccc2C)CCCN(C(=O)CCc2c(C)noc2C)C1 (stereo unspecified),inactive
3,Cc1c(C)c2c(c(C)c1O)CC[C@@](C)(CN1CCN(c3cc(N4CCCC4)nc(N4CCCC4)n3)CC1)O2,10 µM (active)
4,CCCC(CNC(=O)COC(=O)C1=NNC(=O)CC1)c1ccc(Cl)cc1Cl (stereo unspecified),inactive
5,COc1ccc(Cl)cc1NC(=O)c1cccc(N2C(=O)C3CC=CCC3C2=O)c1 (stereo unspecified),inactive
6,COc1ccc(Cl)cc1NS(=O)(=O)c1cccc(C(=O)NC2CCC(O)CC2)c1 (stereo unspecified),inactive
7,COc1ccc(/C=C/C(=O)Nc2ccc(C34CC5CC(CC(O)(C5)C3)C4)cc2)cc1OC,6.51 µM (active)
8,CCC(=O)Oc1cccc(C(=O)Nc2ccc(-c3nnc(-c4ccco4)o3)cc2)c1,inactive
9,CC(Nc1ccc([N+](=O)[O-])cc1[N+](=O)[O-])c1ccccc1 (stereo unspecified),inactive
10,Cc1cc(N/C=C\C(=O)c2cccc3ccccc23)no1,inactive
11,CC(C)(C)C(=O)Cn1c(NCCO)nc2ccccc21,inactive
12,Cn1c(=O)c2c(nc(NCCNC(=O)c3ccco3)n2Cc2ccccc2F)n(C)c1=O,inactive
13,Cc1cc(O)c(Sc2ccccc2)c(=O)o1,inactive
14,COCCN1C(=O)N(c2ccc(Cl)cc2)C(=O)C1CC(=O)Nc1cc(OC)cc(OC)c1 (stereo unspecified),inactive
15,NC(=S)NN=C1CCCC(C(F)(F)F)C1 (stereo unspecified),inactive
16,O=C(O)C[C@H](C(=O)OC[C@H]1CCCO1)N1CCOCC1,inactive
17,O=C(Nc1cccc(S(=O)(=O)N2CCOCC2)c1)C12CC3CC(CC(C3)C1)C2,inactive
18,COc1ccc(N2CC(C(=O)N[C@@H](C)C(=O)N3CCCCC3)CC2=O)cc1 (stereo partly specified),inactive
19,COc1ccc(-c2nn(-c3ccccc3)cc2CN2CCCO2)c(F)c1,inactive
20,COc1ccc(CNC(=O)c2cc3c(=O)[nH]c4ccccc4c3s2)cc1,inactive
21,COc1ccccc1OCCNCC(O)COc1cccc2[nH]c3ccccc3c12 (stereo unspecified),11.6 µM (active)
22,Cc1ccc(-c2nnc(-c3ccc(NC(=O)c4cccs4)cc3)o2)cc1,11.6 µM (active)
23,COc1ccc(NC(=O)c2cccc(Cl)c2)c[n+]1[O-],inactive
24,COc1ccc(CCN(C)CCN2C(=O)c3ccccc3C2=O)cc1OC,inactive
25,COc1cccc(CNS(=O)(=O)c2ccc3c(c2)CC(C)N3C(C)=O)c1 (stereo unspecified),inactive
26,CC(C)CO/N=C1\C[C@@H](O)[C@@H](O)[C@@H]2[C@@H]3C(=O)N(C[C@@H]4CCCO4)C(=O)[C@@H]3CC[C@@H]12,inactive

row,SMILES,Potency
1,COCC(=O)Nc1ccc(Br)cc1,inactive
2,O=C(NCCN1CCOCC1)c1cc(-c2cccs2)nc2ccccc12,inactive
3,CC1=C(C(=O)NC2CC(C)(C)Cc3c2cnn3-c2ccc(C)cc2)OCCO1 (stereo unspecified),inactive
4,Cc1cccc(C)c1Nc1nnc(SCC(=O)Nc2sccc2C#N)s1,inactive
5,N#C/C(=C1\CCCN1)c1nc(-c2ccccc2)cs1,inactive
6,CCN1CCc2c(C#N)c(NCc3ccccc3)nc(NCCO)c2C1,inactive
7,CC(C)c1ccc(Cn2c(COc3ccccc3)nc3ccccc32)cc1,inactive
8,COc1ccc(C(=O)Nc2ccccc2C(=O)N/N=C/c2ccc(O)c(OC)c2)cc1,0.398 µM (active)
9,Cc1ccc(S(=O)(=O)N(C)C2(C)CCS(=O)(=O)C2)cc1 (stereo unspecified),inactive
10,COc1ccc(Cl)cc1NC(=O)COC(=O)c1ccc(Br)o1,inactive
11,COc1ccc(OCC(=O)NCCS(=O)(=O)N2CCN(c3ccc(F)cc3)CC2)cc1,inactive
12,CC(C)CCNc1nc(N2CCCC2)c2c(c1C#N)CCN(C)C2,7.3 µM (active)
13,O=C(c1cnn(-c2ccc(Cl)cc2)c1)c1ccccc1O,3.55 µM (active)
14,O=C(NCCc1cccc(F)c1)C1CCCN(c2nc3ccccc3s2)C1 (stereo unspecified),inactive
15,CCOC(=O)C1(Cc2ccccc2C)CCCN(C(=O)c2ccc(COC)o2)C1 (stereo unspecified),inactive
16,COc1cccc(N(CC(=O)NC2CCCCCC2)S(=O)(=O)c2ccccc2)c1,inactive
17,COc1ccccc1C(=O)OCC(=O)Nc1cccc(S(=O)(=O)NC2=NCCCCC2)c1,inactive
18,CN(C)c1cc2c(Nc3ccc4c(cnn4Cc4ccccc4)c3)ncnc2cn1,8.91 µM (active)
19,COC1=NC2=NCCN2C(OC)=N1,inactive
20,Cc1ccc(NS(=O)(=O)c2ccc(C)c(NC(=O)COc3ccc4ccccc4c3)c2)c(C)c1,11.2 µM (active)
21,COC(=O)C1CCCCN1C(=O)c1ccc(OC2CCN(C(C)=O)CC2)c(OC)c1 (stereo unspecified),inactive
22,O=C(NCc1ccncc1)C(=O)NCC1OCCN1S(=O)(=O)c1ccc(Br)cc1 (stereo unspecified),inactive
23,COc1ccc(CCNc2nc(C)cc(C)n2)cc1OC,inactive
24,COc1ccc(C(=O)CSc2nnc(-c3ccco3)o2)cc1,inactive
25,O=C(c1ccc(NS(=O)(=O)c2ccc3[nH]c(=O)[nH]c3c2)cc1)N1CCCCC1,inactive
26,CCCCC(=O)Nc1ccccc1N1CCN(c2ccc(F)cc2)CC1,11.2 µM (active)

row,SMILES,Potency
1,Cc1ccc(CN2CCN(Cc3ccc4ncccc4c3)CC2CCO)cc1 (stereo unspecified),inactive
2,O=C(Nc1cnn(Cc2ccc(Cl)cc2)c1)C1CCCC1,inactive
3,CCOC(=O)N1CCC(N2Cc3cccc(C(=O)Nc4ccc(S(=O)(=O)N(CC)CC)cc4)c3C2=O)CC1,inactive
4,OCC1(CCc2ccccc2)CCN(Cc2ccc3nsnc3c2)CC1,inactive
5,COc1cccc(/C(C)=N/Nc2ncc(Cl)cc2Cl)c1,inactive
6,CN(CC(=O)NCc1cccnc1)S(=O)(=O)c1cc(Cl)ccc1Cl,inactive
7,CC(=O)c1ccc(NC(=O)c2ccc3c(Cl)c4c(nc3c2)CCCC4)cc1,inactive
8,COc1ccc(/C=C/C(=O)Nc2cccnc2)cc1OC,inactive
9,c1ccc2cc(OCCN3CCCC3)ccc2c1,inactive
10,O=C(NN=CC=Cc1ccccc1)C(O)C(O)C(=O)NN=CC=Cc1ccccc1 (stereo unspecified),inactive
11,CCn1c(SCC(=O)Nc2ccc(Br)cc2)nc2sc3c(c2c1=O)CCN(C)C3,inactive
12,COc1ccc(OCC(=O)NNC(=O)C2CCC2)cc1,inactive
13,CCOC(=O)CCC(NC(=O)c1ccc(CNc2nc3cc(C(F)(F)F)ccc3nc2C(=O)OCC)cc1)C(=O)OCC (stereo unspecified),inactive
14,Cc1nc(/N=C(\N)NC(=O)NC2CCCCC2)nc2ccccc12,7.94 µM (active)
15,COc1cccc(-n2c(N)cc(=O)nc2SCC(=O)Nc2cc(C)on2)c1,inactive
16,O=C(COC(=O)c1ccc(F)cc1)Nc1nc2ccc([N+](=O)[O-])cc2s1,inactive
17,O=C(CCNS(=O)(=O)c1ccccc1)Nc1ccc(Cl)cc1C(=O)c1ccccc1,8.91 µM (active)
18,COc1ccc(Cc2nnc(SCC(=O)Nc3ccc(C)c(C)c3)o2)cc1OC,inactive
19,Cc1ccc2occ(/C=N/NC(=O)c3ccccc3C)c(=O)c2c1,inactive
20,O=C(Nc1cccc(Cl)c1N1CCOCC1)c1cccnc1,inactive
21,CCCOc1ccccc1C1CC(=O)Nc2cc3c(cc21)OCO3 (stereo unspecified),6.31 µM (active)
22,COc1ccc(-n2c(C)nc3c(cnn3-c3ccc(F)cc3)c2=O)cc1,inactive
23,CSCCC(NS(=O)(=O)/C=C/c1ccccc1)C(=O)N1CCC(C)CC1 (stereo unspecified),inactive
24,Cc1c(C)n2c(SCC(=O)NC3CCCC3)nnc2[nH]c1=O,inactive
25,COc1ccc(S(=O)(=O)N2CCN(CC(=O)N3c4ccccc4CC3C)CC2)cc1OC (stereo unspecified),inactive
26,O=c1oc2ccccc2c(=O)c2ccccc12,inactive

row,SMILES,Potency
1,CC1CN(CCOc2ccccc2[N+](=O)[O-])CC(C)O1 (stereo unspecified),inactive
2,COc1cccc2sc(N(CCCN(C)C)C(=O)C(c3ccccc3)c3ccccc3)nc12,10 µM (active)
3,CCn1c(SCC(=O)NC2CCCC2)nnc1-c1ccoc1C,inactive
4,O=C(COC(=O)c1ccc(Br)o1)NC12CC3CC(CC(C3)C1)C2,inactive
5,CC(C)NC(=O)c1ccc(Cl)cc1Cl,inactive
6,O=C(COC(=O)c1ccc(Oc2ccccc2)cc1)Nc1nnc(-c2ccccc2)o1,inactive
7,Cc1cccc(-n2c(N)cc(=O)nc2SC(C)C(=O)NC2CCCCC2)c1 (stereo unspecified),inactive
8,Cc1ccc(NC(=O)CSCC(=O)Nc2sccc2C#N)cc1,inactive
9,NS(=O)(=O)c1ccc(NC(=O)COC(=O)c2c3c(nc4ccccc24)/C(=C\c2ccc4c(c2)OCO4)CCC3)cc1,11.6 µM (active)
10,COc1ccccc1CNC(=O)c1ccc(SC)cc1OC,inactive
11,COCC(C)NCc1cc(Br)ccc1OC (stereo unspecified),inactive
12,O=C(NNC(=O)c1ccc(Cl)nc1)c1ccc(Br)cc1,inactive
13,CCOC(=O)CSC1=c2ccccc2=NC1c1cccs1 (stereo unspecified),inactive
14,CCOC(=O)C1CCCN(CCSc2ccc(C)cc2)C1 (stereo unspecified),inactive
15,COc1cnn(-c2ccc([N+](=O)[O-])cc2)c(=O)c1Cl,inactive
16,CC[C@@H]1Cc2cc(O)ccc2C2=C1c1ccc(O)cc1C[C@H]2CC,35.5 µM (active)
17,N=c1n(CCc2ccccc2)c2ccccc2n1Cc1ccccc1F,5.17 µM (active)
18,O=C(Nc1nc(-c2ccc3c(c2)OCO3)cs1)c1ccncc1,7.94 µM (active)
19,CC(C)(C)NCC(O)COc1cccc2[nH]c(=O)[nH]c12 (stereo unspecified),inactive
20,CCCN(CCc1ccccc1)C1CCc2c(O)cccc2C1 (stereo unspecified),15.8 µM (active)
21,CCOC(=O)c1c(-c2cccc(C)c2)csc1NC(=O)c1c(-c2ccccc2)noc1C,0.316 µM (active)
22,Cc1ccc(NC(=O)C(C)OC(=O)C2CC3CCCC(C2)C3=O)cc1S(=O)(=O)N1CCOCC1 (stereo unspecified),inactive
23,CCOc1cc(/C=N/NC(=O)OC)ccc1OCCSc1ccc(Cl)cc1,inactive
